Experimental data taken from PubChem BioAssay AID1159580 (chemical genetic matrix, 2015).
About 2,000 (36%) of roughly 5,500 compounds were called active. Inconclusive results (about 18%) are left out. Rule as the data show it: active = normalized growth mostly below about 0.91 (no sharp cut-off); inconclusive = no clear call, values can overlap the other calls; inactive = mostly above about 0.92. The list shows a part of the results.

Assay: chemical genetic growth profiling, strain panel (AID 1159580);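 also: tested at 20 µM; growth read once vehicle control cultures reached saturation at 30 °C; 1 = growth at the plate median or of vehicle wells; lower values mean less growth of the strain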
Conditions: growth OD

Measured: normalized growth

O=c1c(O)c(-c2ccc(O)c(O)c2)oc2cc(O)ccc12
active: S. cerevisiae deletion strains, locus YKL190W, strain CNB1, hits give low values 0.881 | S. cerevisiae deletion strains, locus YKR001C, strain vps1, hits give low values 0.857 | S. cerevisiae deletion strains, locus YLR113W, strain HOG1, hits give low values 0.571 | S. cerevisiae deletion strains, locus YLR268W, strain sec22, hits give low values 0.854 | S. cerevisiae deletion strains, locus YLR330W, strain CHS5, hits give low values 0.908 | S. cerevisiae deletion strains, locus YLR342W, strain FKS1 (second series), hits give low values 0.753 | S. cerevisiae deletion strains, locus YLR371W, strain rom2, hits give low values 0.882 | S. cerevisiae deletion strains, locus YLR418C, strain cdc73, hits give low values 0.565 | S. cerevisiae deletion strains, locus YMR223W, strain ubp8, hits give low values 0.893 | S. cerevisiae deletion strains, locus YNL153C, strain GIM3, hits give low values 0.806 | S. cerevisiae deletion strains, locus YNL183C, strain NPR1, hits give low values 0.357 | S. cerevisiae deletion strains, locus YNL233W, strain BNI4, hits give low values 0.795 | S. cerevisiae deletion strains, locus YNL307C, strain MCK1, hits give low values 0.779 | S. cerevisiae deletion strains, locus YNL322C, strain KRE1, hits give low values 0.918 | S. cerevisiae deletion strains, locus YOL006C, strain TOP1, hits give low values 0.52 | S. cerevisiae deletion strains, locus YOR231W, strain MKK1, hits give low values 0.54 | S. cerevisiae deletion strains, locus YPL256C, strain CLN2, hits give low values 0.421 | S. cerevisiae deletion strains, strain wtn01, hits give low values 0.86 | S. cerevisiae strains, strain wild type, hits give low values 0.815
inactive: S. cerevisiae deletion strains, locus YKL009W, strain mrt4, hits give low values 1.03 | S. cerevisiae deletion strains, locus YKL068W, hits give low values 0.99 | S. cerevisiae deletion strains, locus YKL085W, strain MDH1 (second series), hits give low values 1 | S. cerevisiae deletion strains, locus YKL085W, strain MDH1, hits give low values 1 | S. cerevisiae deletion strains, locus YKL160W, strain elf1, hits give low values 0.982 | S. cerevisiae deletion strains, locus YKR026C, strain gcn3, hits give low values 1 | S. cerevisiae deletion strains, locus YKR091W, strain srl3, hits give low values 1 | S. cerevisiae deletion strains, locus YLL001W, strain dnm1, hits give low values 0.994 | S. cerevisiae deletion strains, locus YLL026W, hits give low values 0.995 | S. cerevisiae deletion strains, locus YLL041C, strain sdh2, hits give low values 0.996 | S. cerevisiae deletion strains, locus YLR027C, strain aat2, hits give low values 0.968 | S. cerevisiae deletion strains, locus YLR039C, strain RIC1, hits give low values 0.848 | S. cerevisiae deletion strains, locus YLR058C, strain SHM2, hits give low values 0.978 | S. cerevisiae deletion strains, locus YLR102C, strain apc9, hits give low values 1.01 | S. cerevisiae deletion strains, locus YLR221C, strain rsa3, hits give low values 0.95 | S. cerevisiae deletion strains, locus YLR258W, strain gsy2, hits give low values 1 | S. cerevisiae deletion strains, locus YLR262C, strain YPT6 (second series), hits give low values 0.981 | S. cerevisiae deletion strains, locus YLR262C, strain YPT6, hits give low values 0.877 | S. cerevisiae deletion strains, locus YLR320W, strain mms22, hits give low values 0.942 | S. cerevisiae deletion strains, locus YLR342W, strain FKS1, hits give low values 0.978 | S. cerevisiae deletion strains, locus YLR357W, strain rsc2, hits give low values 0.922 | S. cerevisiae deletion strains, locus YLR370C, strain arc18, hits give low values 0.978 | S. cerevisiae deletion strains, locus YLR384C, strain iki3, hits give low values 0.98 | S. cerevisiae deletion strains, locus YML016C, strain PPZ1, hits give low values 0.974 | S. cerevisiae deletion strains, locus YML032C, strain rad52, hits give low values 0.962 | S. cerevisiae deletion strains, locus YML120C, strain ndi1, hits give low values 1.01 | S. cerevisiae deletion strains, locus YML124C, strain tub3, hits give low values 1 | S. cerevisiae deletion strains, locus YMR058W, strain fet3, hits give low values 0.944 | S. cerevisiae deletion strains, locus YMR078C, strain ctf18, hits give low values 0.997 | S. cerevisiae deletion strains, locus YMR125W, strain sto1, hits give low values 1.02 | S. cerevisiae deletion strains, locus YMR129W, hits give low values 0.986 | S. cerevisiae deletion strains, locus YMR205C, strain PFK2, hits give low values 0.994 | S. cerevisiae deletion strains, locus YMR231W, strain pep5, hits give low values 0.987 | S. cerevisiae deletion strains, locus YMR263W, strain SAP30, hits give low values 0.892 | S. cerevisiae deletion strains, locus YMR307W, strain GAS1, hits give low values 0.675 | S. cerevisiae deletion strains, locus YNL067W, strain RPL9B, hits give low values 0.901 | S. cerevisiae deletion strains, locus YNL071W, strain lat1, hits give low values 0.945 | S. cerevisiae deletion strains, locus YNL128W, strain TEP1, hits give low values 0.864 | S. cerevisiae deletion strains, locus YNL209W, strain ssb2, hits give low values 0.949 | S. cerevisiae deletion strains, locus YNL248C, strain rpa49, hits give low values 0.995 | S. cerevisiae deletion strains, locus YNL250W, strain rad50, hits give low values 0.942 | S. cerevisiae deletion strains, locus YNL271C, strain bni1, hits give low values 0.978 | S. cerevisiae deletion strains, locus YNL298W, strain CLA4, hits give low values 0.965 | S. cerevisiae deletion strains, locus YNL322C, strain KRE1 (second series), hits give low values 1 | S. cerevisiae deletion strains, locus YNR049C, strain mso1, hits give low values 0.997 | S. cerevisiae deletion strains, locus YNR052C, strain pop2, hits give low values 1 | S. cerevisiae deletion strains, locus YOL012C, strain htz1 0.318 | S. cerevisiae deletion strains, locus YOL147C, strain pex11, hits give low values 1 | S. cerevisiae deletion strains, locus YOR001W, strain rrp6, hits give low values 0.935 | S. cerevisiae deletion strains, locus YOR061W, strain CKA2, hits give low values 0.955 | S. cerevisiae deletion strains, locus YOR069W, strain VPS5, hits give low values 0.997 | S. cerevisiae deletion strains, locus YOR070C, strain gyp1, hits give low values 0.968 | S. cerevisiae deletion strains, locus YOR080W, strain dia2, hits give low values 0.984 | S. cerevisiae deletion strains, locus YOR083W, strain WHI5, hits give low values 0.984 | S. cerevisiae deletion strains, locus YOR106W, strain vam3, hits give low values 0.984 | S. cerevisiae deletion strains, locus YOR136W, strain idh2, hits give low values 0.976 | S. cerevisiae deletion strains, locus YOR144C, strain elg1, hits give low values 1.01 | S. cerevisiae deletion strains, locus YOR184W, strain ser1, hits give low values 0.883 | S. cerevisiae deletion strains, locus YOR265W, strain rbl2, hits give low values 1.02 | S. cerevisiae deletion strains, locus YOR270C, strain vph1, hits give low values 1.02 | S. cerevisiae deletion strains, locus YOR290C, strain snf2, hits give low values 0.997 | S. cerevisiae deletion strains, locus YOR316C, strain cot1, hits give low values 1.01 | S. cerevisiae deletion strains, locus YPL051W, strain arl3, hits give low values 0.962 | S. cerevisiae deletion strains, locus YPL055C, strain LGE1, hits give low values 0.784 | S. cerevisiae deletion strains, locus YPL078C, strain atp4, hits give low values 1.01 | S. cerevisiae deletion strains, locus YPL106C, strain sse1, hits give low values 0.971 | S. cerevisiae deletion strains, locus YPL240C, strain hsp82, hits give low values 0.998 | S. cerevisiae deletion strains, locus YPL241C, strain CIN2, hits give low values 0.981 | S. cerevisiae deletion strains, locus YPR119W, strain clb2, hits give low values 1.01 | S. cerevisiae deletion strains, locus YPR141C, strain kar3, hits give low values 0.978 | S. cerevisiae deletion strains, locus YPR163C, strain tif3, hits give low values 0.956 | S. cerevisiae deletion strains, locus YPR167C, strain met16, hits give low values 1.01
